Reference: the antibiotic and cytotoxicity screens of Wong et al. (2023)
Screen size: about 39,000 compounds; about 3,300 (8.5%) were called active. For the sample, actives were picked, then their nearest neighbours and some compounds at random.

The compounds below were run on HepG2 (assay: cytotoxicity call (relative viability < 0.9)). Conditions: 10 µM.

Row | SMILES | cytotoxicity call
1 | COc1ccccc1S(=O)(=O)N(C)C[C@@H]1Oc2cc(C#CCC(C)C)ccc2S(=O)(=O)N([C@@H](C)CO)C[C@H]1C | inactive
2 | CC(C)NC(=O)N(C)C[C@H]1Oc2ccc(NC(=O)CCC(F)(F)F)cc2C(=O)N([C@@H](C)CO)C[C@H]1C | inactive
3 | CC(C)(C)[S@](=O)N1Cc2cc(C(=O)N3CCc4ccccc4C3)nc(-c3cccc(-c4cncnc4)c3)c2[C@@H]1CCO | inactive
4 | COc1ccc(NC(=O)Nc2ccc3c(c2)C(=O)N([C@H](C)CO)C[C@@H](C)[C@H](CN(C)S(=O)(=O)c2ccc(C)cc2)OCCCC[C@H](C)O3)cc1 | active
5 | C[C@H]1CCCCO[C@@H](CN(C)Cc2ccncc2)[C@@H](C)CN([C@@H](C)CO)C(=O)c2cc(NS(C)(=O)=O)ccc2O1 | inactive
6 | C[C@H](CO)N1C[C@H](C)[C@@H](CN(C)C(=O)Nc2ccc3c(c2)OCO3)Oc2ccc(NS(C)(=O)=O)cc2C1=O | inactive
7 | COc1ccccc1CN(C)C[C@H]1OCc2ccccc2-c2c(n(C)c3ccccc23)C(=O)N([C@@H](C)CO)C[C@@H]1C | inactive
8 | C[C@@H]1CN([C@@H](C)CO)C(=O)Cc2cc(NC(=O)Nc3cccc4ccccc34)ccc2O[C@H]1CN(C)C(=O)Nc1ccc2c(c1)OCO2 | inactive
9 | COc1ccc(NC(=O)N(C)C[C@@H]2Oc3ccc(NS(=O)(=O)c4c(C)noc4C)cc3C(=O)N([C@@H](C)CO)C[C@@H]2C)cc1 | active
10 | C[C@@H]1CN([C@H](C)CO)C(=O)c2cc(NC(=O)NC3CCCCC3)ccc2O[C@@H](C)CCCCO[C@H]1CN(C)Cc1ccc(C(F)(F)F)cc1 | inactive
11 | C[C@@H]1CN([C@@H](C)CO)C(=O)c2cc(NC(=O)Nc3ccc(C(F)(F)F)cc3)ccc2O[C@@H]1CN(C)Cc1ccc(Cl)c(Cl)c1 | active
12 | C[C@H]1CN([C@@H](C)CO)C(=O)Cc2cc(NS(=O)(=O)c3ccc(F)cc3)ccc2O[C@H]1CN(C)C(=O)Nc1cccc2ccccc12 | inactive
13 | COc1ccc(NC(=O)Nc2ccc3c(c2)CC(=O)N([C@@H](C)CO)C[C@H](C)[C@@H](CN(C)Cc2ccc(C(=O)Nc4ccccc4N)cc2)O3)cc1 | inactive
14 | C[C@@H]1CN([C@@H](C)CO)C(=O)c2cccc(NS(=O)(=O)c3ccc(F)cc3)c2O[C@@H]1CN(C)CC1CC1 | inactive
15 | COCCOC(=O)N1C(=O)[C@@]2(c3cc(C#CCC(C(=O)OC)C(=O)OC)ccc31)[C@H](C(=O)N1CCCCCCC1)[C@H]1C(=O)O[C@H](c3ccccc3)[C@H](c3ccccc3)N1[C@@H]2c1ccc(O)cc1 | active
16 | CCOC(=O)N(C)C[C@@H]1OCc2cn(nn2)CCCC(=O)N([C@H](C)CO)C[C@@H]1C | inactive
17 | NC(=O)[C@@H]1[C@H]2C(=O)O[C@H](c3ccccc3)[C@H](c3ccccc3)N2[C@H](c2ccc(OCCO)cc2)[C@@]12C(=O)Nc1ccc(C#CC3=CCCCC3)cc12 | inactive
18 | C[C@@H]1CN([C@H](C)CO)C(=O)c2cccc(NS(=O)(=O)c3cccs3)c2O[C@@H]1CN(C)S(=O)(=O)c1cccs1 | inactive
19 | NC(Cc1ccc(O)c(O)c1)C(=O)O (centres undefined) | active
20 | COc1cccc(C)c1NC(=O)O[C@H]1[C@H](OC(=O)Nc2ccccc2-c2ccccc2)[C@H](OC(=O)Nc2ccccc2-c2ccccc2)[C@@H](OC)O[C@@H]1CO | inactive
21 | O=C(Nc1cc(Cl)ccc1Cl)c1cc(Br)ccc1NS(=O)(=O)c1ccc(Cl)c([N+](=O)[O-])c1 | active

Row | SMILES | cytotoxicity call
22 | C[C@@H]1CN([C@@H](C)CO)C(=O)c2cccc(NC(=O)Nc3cccc4ccccc34)c2O[C@@H]1CN(C)Cc1ccc(C(=O)Nc2ccccc2N)cc1 | inactive
23 | O=C(C[C@H]1C[C@@H]2c3cc(NS(=O)(=O)c4ccc(F)cc4)ccc3O[C@@H]2[C@H](CO)O1)NCc1ccccc1 | inactive
24 | COc1ccc([Si](C)(C)[C@@H]2[C@@H](CC(=O)N3CCC[C@H]3CO)O[C@]3(C(=O)N(Cc4ccc(N5C(=O)c6cccc7cccc5c67)cc4)c4ccccc43)[C@H]2C)cc1 | inactive
25 | COc1ccc(CN(C)C[C@H]2Oc3ccc(NS(=O)(=O)c4c(C)noc4C)cc3CC(=O)N([C@H](C)CO)C[C@H]2C)cc1 | inactive
26 | C[C@@H]1CN([C@H](C)CO)C(=O)c2cc(NS(=O)(=O)c3cccs3)ccc2O[C@@H]1CN(C)Cc1ccc(-c2ccccc2)cc1 | active
27 | O=C(CCCCCCC(=O)Nc1ccc([C@H]2O[C@@H](CSc3nc4ccccc4o3)C[C@H](c3ccccc3)O2)cc1)NO | active
28 | C[C@H]1CN([C@@H](C)CO)C(=O)c2cccc(NS(C)(=O)=O)c2O[C@H]1CN(C)S(=O)(=O)c1ccc(Cl)cc1 | inactive
29 | Cc1cc2nc3c(=O)[nH]c(=O)nc-3n(C[C@H](O)[C@H](O)[C@H](O)COP(=O)(O)O)c2cc1C | inactive
30 | C[C@@H]1CCCCO[C@@H](CN(C)S(=O)(=O)c2ccccc2)[C@H](C)CN([C@H](C)CO)C(=O)c2cc(NC(=O)Nc3ccc(C(F)(F)F)cc3)ccc2O1 | inactive
31 | COc1ccc2c3c([nH]c2c1)[C@@H](CO)N(CC1CCOCC1)C[C@]13CCN(CC1)C(=O)C1CCOCC1 | inactive
32 | C[C@H]1CN([C@@H](C)CO)C(=O)c2cc(C#Cc3ccccc3F)cnc2O[C@@H]1CN(C)C(=O)Cc1cccnc1 | inactive
33 | COc1ccc([Si](C)(C)[C@H]2[C@H](CC(=O)N(CCO)Cc3ccccc3)O[C@@]3(C(=O)N(Cc4cccc(N5C(=O)c6cccc7cccc5c67)c4)c4ccccc43)[C@@H]2C)cc1 | active
34 | C[C@@H]1CN([C@@H](C)CO)C(=O)Cc2cc(NC(=O)c3ccncc3)ccc2O[C@@H]1CN(C)Cc1ccncc1 | inactive
35 | C[C@@H]1CN([C@H](C)CO)S(=O)(=O)c2ccc(Br)cc2O[C@H]1CN(C)C(=O)Nc1ccccc1 | inactive
36 | C[C@@H]1CCCCO[C@@H](CN(C)C(=O)NC2CCCCC2)[C@H](C)CN([C@H](C)CO)C(=O)c2cc(NC(=O)C3CCCCC3)ccc2O1 | inactive
37 | C[C@@H]1CN([C@H](C)CO)C(=O)c2cc(NC(=O)Nc3ccc(C(F)(F)F)cc3)ccc2O[C@@H](C)CCCCO[C@@H]1CN(C)S(=O)(=O)c1cn(C)cn1 | inactive
38 | C[C@@H]1CCCCO[C@@H](CN(C)S(=O)(=O)c2ccc(Cl)cc2)[C@@H](C)CN([C@@H](C)CO)C(=O)c2cc(NC(=O)CCC(F)(F)F)ccc2O1 | inactive
39 | C[C@@H]1CN([C@H](C)CO)C(=O)c2cc(C#Cc3cccc(F)c3)cnc2O[C@@H]1CN(C)Cc1ccccn1 | inactive
40 | NC(=O)CC[C@H]1CCCNC1 | inactive
41 | CC(C)(C)c1csc(-c2ccc(-c3cccs3)s2)n1 | inactive
